# Active and inactive are the calls of the source. Rule for the calls: active = hit-call score of the fitted dose curve at least 0.9, where 1 is the maximum; inactive = score below 0.9.
# Assay: Tanguay_ZF_120hpf_MO24: Oregon State University Tanguay Lab 24 Hour Post-fertilization zebrafish Assay for Mortality (AID 2284389)
# Protocol: Tanguay_ZF_120hpf is a whole embryo, multiplexed endpoint assay using zebrafish larvae exposed for 120 hours post fertilization on a 96-well plate.Tanguay_ZF_120hpf_MO24 is one of one assay component(s) measured or calculated from the Tanguay_ZF_120hpf assay. It is designed to make measurements of zebrafish development as detected with brightfield microscopy of developing zebrafish embryos.Data from the assay component Tanguay_ZF_120hpf_MO24 was analyzed into 1 assay endpoints. This assay endpoint, Tanguay_ZF_120hpf_MO24, was analyzed in the positive analysis fitting direction relative to DMSO as the negative control and baseline of activity. Using a type of viability reporter, gain-of-signal activity can be used to understand changes in developmentals as they relate to the whole embryo. To generalize the intended target to other relatable targets, this assay endpoint is annotated to the zebrafish development intended target family, where the subfamily is embryonic mortality.
# Zebrafish husbandry: Tropical 5D wild-type adult zebrafish were housed in at an approximate density of 1000 per 100 gallon tank at the Sinnhuber Aquatic Research Laboratory, Oregon State University, Corvallis, OR. Each tank was kept at standard laboratory conditions of 28C on a 14-h light/10-h dark photoperiod in fish water consisting of reverse osmosis water supplemented with a commercially available salt (Instant Ocean). Spawning funnels were placed into the tanks the night prior, and embryos were collected and staged. To increase bioavailability, the chorion was enzymatically removed using pronase (63.6mg/ml, >/= 3.5U/mg, Sigma-Aldrich: P5147) at 4 hours post fertilization (hpf) using a custom automated dechorionator.Chemical exposures: Six hpf dechorionated embryos were placed 1 embryo per well in a 96-well plate prefilled with 90 ul of EM using automated embryo placement systems (AEPS). Ten microliters of each row of dilution plate 2 was added to 2 exposure plates. The final DMSO concentration used was 0.64% (vol/vol). Thirty-two embryos were also exposed to 5uM trimethyltin chloride (positive control). Plates were sealed to prevent evaporation and foil covered to reduce light exposure and kept in a 28C incubator. Embryos were statically exposed until 120 hpf. At 24 hpf, embryos were assessed for photomotor response using a custom photomotor response analysis tool (PRAT) and for developmental toxicity endpoints (MO24: mortality at 24 hpf, DP: developmental progression, SM: spontaneous movement, and NC: notochord distortion). At 120 hpf, locomotor activity was measured using Viewpoint Zebralab and assessed for 13 endpoints. Zebrafish acquisition and analysis program (ZAAP), a custom program designed to inventory, acquire, and manage zebrafish data, was used to collect developmental endpoints as either present or absent (i.e., binary responses were recorded). If mortality occurred for an embryo (at either 24 or 120 hpf), the non-mortality endpoints were not measured.
Structure (SMILES),outcome,AC50
C[Si](C)(C)C(F)(F)C(F)(F)C(F)(F)F,inactive,
OCCC(F)(F)C(F)(F)C(F)(F)C(F)(F)F,inactive,
FC(F)C(F)(F)COCC1CO1 (stereo not given),inactive,
NCC(F)(F)C(F)(F)C(F)(F)C(F)(F)F,inactive,
OC(O)(C(F)C(O)(O)C(F)(F)F)C(F)(F)F,inactive,
O=S(=O)(O)CCC(F)(F)C(F)(F)C(F)(F)C(F)(F)C(F)(F)C(F)(F)F,inactive,
FC(F)(F)C(F)(F)C(F)(F)C(F)(F)C(F)(F)C(F)(F)I,inactive,
FC(F)=C(F)C(F)(F)C(F)(F)C(F)(F)C(F)(F)C(F)(F)C(F)(F)F,inactive,
FC(F)(F)COC(OCC(F)(F)F)OCC(F)(F)F,inactive,
O=C(Cl)C(F)(F)C(F)(F)C(F)(F)C(=O)Cl,,57.3 µM (active)

# From PubChem BioAssay (EPA / NIEHS)
